High-throughput results (PubChem BioAssay)
ATXN2 expr inh = inhibitors of ATXN2 expression; HEK-293 ATXN2-luciferase reporter, luminescence, 24 h; Potency, µM (top dose mostly 57 µM), for the others: top-dose activity change, negative = inhibition, hits mostly inhibitors; 360,000 compounds, 0.72% hits; AID 1745845; note: % is set by controls: 0 for no effect and ±100 for the full control effect; nearly all actives have a fitted effect of over 55% in size
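ATXN2-luciferase reporter cells (luciferase flanked by upstream and downstream ATXN2 gene portions) were treated 24 h at 37 °C with compounds at up to 57 uM. SteadyGlo luminescence gave expression; GF-AFC fluorescence gave viability.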
A549 tox = counter-screen for Nrf2 inhibitors: cytotoxicity in A549 cells | A549 ARE-Fluc cells, CellTiter-Fluor viability, 18-24 h | Potency, µM (doses to about 46 µM), without a hit: at the top dose activity change, negative = cytotoxicity, usual class: inhibitors | 390,000 compounds, 0.16% hits; note: % is set by controls: 0 for no effect and ±100 for the full control effect
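Cytotoxicity counterscreen: CellTiter-Fluor fluorescence was measured in A549 ARE_Fluc cells after 18-24 h of compound exposure in a concentration series. The subsequent BugLite luminescent read reports ARE-luciferase activity.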
Nrf2 block = inhibitors of Nrf2 signaling; A549 ARE-Fluc reporter, luciferase luminescence, 18-24 h; 360,000 compounds, 2.1% hits; Potency, µM (doses to about 46 µM), without a hit: top-dose activity change, negative = inhibition, most hits filed as inhibitors; note: % is set by controls: 0 for no effect and ±100 for the full control effect; nearly all actives have a fitted effect of over 60% in size
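Nrf2 activity is the BugLite luminescence, read 15 min after reagent at room temperature, following CellTiter-Fluor cytotoxicity readout (30 min, 37C). Compound titrations were applied for 18-24 h to 5000 A549 ARE_Fluc cells/well in 5% FBS OPTI-MEM.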
HepG2 tox = counter-screen for TGF-b inhibitors: cytotoxicity in HepG2 cells | HepG2 CAGA-GFP viability, ATP luminescence, 18 h | Potency, µM (titrated, usually from 46.1 µM), inactives show at the highest dose activity change, negative = cytotoxicity, actives largely listed as cytotoxic | 410,000 compounds, 0.76% hits
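CellTiter-Glo luminescence gave cytotoxicity after 18 hours at 37 degrees C. The cells were HepG2 CAGA-GFP in 1% FBS DMEM, stimulated with 500 pg/mL TGF-beta after compound addition. %Activity was normalised to no-cell wells (complete cell-killing) and DMSO (no toxicity), and curves were fitted and classified.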
S2 tox = cell viability loss in ATXN counter-screen; Potency, µM (titrated, usually from 56.7 µM), actives largely listed as cytotoxic; 400,000 compounds, 0.49% hits; S2 cells (HEK-293 line with an ATXN2-luciferase reporter) viability, CellTiter-Fluor protease fluorescence, 24 h; AID 651635; note: nearly all actives have a fitted effect of over 40% in size
TGFb SMAD3 inh = inhibitors of TGF-b signaling; HepG2 CAGA-GFP TGF-b/SMAD3 reporter, GFP fluorescence, 18 h; TGF-beta stimulated, 500 pg/mL final; Potency, µM (highest dose often 46.1 µM), for inactives: at the top dose activity, negative = inhibition, hits mostly inhibitors; 410,000 compounds, 1.2% hits; note: % is set by controls: 0 for no effect and ±100 for the full control effect; nearly all actives have a fitted effect of over 65% in size
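Per well, imaged GFP fluorescence of HEPG2 CAGA-GFP cells gives the signal; cells get compound, then TGF-beta (500 pg/mL final), 18 h at 37 degrees C; %Activity versus -TGF-beta and +DMSO controls.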
The depositor's hits bear a star; i = inactive; ? = inconclusive; nt = not tested or not shown. Sampled rows, rich in hits. Any-hit rate of the full collection: about 3.8%. Calls come from the whole dose curve; as a rule, active = well fitted curve in the direction sought with a large enough effect; inconclusive = small, poorly fitted or top-dose-only effect, or another doubt; inactive = no such curve, though single readings can be large; an effect the other way counts as inactive or inconclusive. Potency is the fitted concentration of half-maximal effect.

SMILES	ATXN2 expr inh	A549 tox	Nrf2 block	HepG2 tox	S2 tox	TGFb SMAD3 inh
O=c1c2ccccc2ncn1CCCSc1ccccc1	8%	?	23µM*	-34%	i	-19%
Nc1[nH]c(C(=O)c2ccccc2)c(-c2ccncc2)c1C(=O)NC1CC1	1%	nt	nt	nt	i	nt
CCc1ccc(Nc2n[n+](-c3ccccc3)c(-c3ccc(N(CC)CC)cc3)s2)cc1	?	?	?	-62%	?	?
O=C(CCN1CCc2ccccc2CC1)c1ccc2c(c1)OCCO2	?	nt	18µM*	1.4µM*	?	?
Fc1ccc(-c2nnc3ccc(N4CCc5ccccc5C4)nn23)cc1	32µM*	-1%	?	1%	nt	20%
Cc1nn(-c2ccccc2)c(C)c1NC(=O)COC(=O)c1ccc(Cl)c(S(N)(=O)=O)c1	-8%	7%	12%	-23%	i	6%
COc1ccc(C2Nc3ccccc3C(=O)N2Cc2ccccc2)cc1COc1ccc(C#N)cc1 (stereo unspecified)	nt	2%	-8%	nt	nt	nt
CCOC(=O)c1ccc(N=Nc2c(C)[nH]n(-c3ccccc3)c2=O)cc1	nt	2%	4%	7%	i	25%
Cc1cccc(Nc2nc(NCc3ccco3)c3ccccc3n2)c1	25µM*	-16%	?	10µM*	nt	?
CCN1/C(=C/c2ccc3cc(C)ccc3[n+]2CC)Sc2cc(C)ccc21	?	?	4.6µM*	-77%	nt	120%
COC(=O)C1=C(\O)CCCC/C=C\1C(=O)O	13%	-14%	15%	2.8µM*	i	14%
O=[N+]([O-])c1cc(NS(=O)(=O)c2ccc(Cl)nc2)ccc1Cl	7%	?	16µM*	-48%	i	?
CC1CC(=O)c2c(cc3c(-c4c(O)cc(O)c5c(O)c6c(cc45)OC(C)CC6=O)c(O)cc(O)c3c2O)O1 (stereo unspecified)	20µM*	?	12µM*	-103%	i	?
CN(c1ccc(C(=O)Nc2cccc(O)c2)cc1)S(=O)(=O)c1ccccc1	7%	-3%	6%	2%	?	3%
Cc1ccc(C(=O)NCc2cccnc2)cc1S(=O)(=O)N1CCCCCC1	-6%	-4%	8.2µM*	-7%	?	-24%
CNC(=O)c1c(NC(=O)c2cc(=O)c3cc(C)c(C)cc3o2)sc2c1CCCC2	-6%	-1%	14%	2%	i	5%
CC(C)C[C@H]1CN([C@@H](Cc2ccccc2)CN2CCC[C@@H]2CN2C(=O)C(=O)NC[C@@H]2Cc2ccc(O)cc2)C(=O)C(=O)N1CC1CCCCCC1	9%	nt	nt	-9%	?	?
CCOC1=C2CN(S(=O)(=O)c3ccc(C)cc3)[C@H](c3cccc4ccccc34)C[C@H]2C(C#N)(C#N)C(C#N)(C#N)C1	14µM*	nt	nt	-43%	nt	?
Cc1cnc(C(=O)N(c2ccc(N3CCOCC3)cc2)C2C(=O)Nc3ccccc3N=C2c2ccc(F)cc2)cn1 (stereo unspecified)	33%	nt	nt	-2%	i	-14%
Cc1ccn2c(NCc3ccccc3)c(-c3cccc(SC4CCCCC4)c3)nc2c1	?	-20%	?	-53%	?	13µM*
Cc1ccc(S(=O)(=O)N(Cc2nc(-c3cccc(C)c3)no2)C2CCCCC2)cc1	nt	9%	-12%	-23%	nt	?
Cc1ccc(OCCNC(=O)C2CC(=O)N(Cc3ccccc3)C2)cc1 (stereo unspecified)	-2%	13%	-13%	-12%	i	-18%
Cc1ccc(S(=O)(=O)N2CCN(CCOc3cccc(C)c3)CC2)cc1	-25%	-7%	21µM*	-32%	i	?
CCN(CC)C(=O)CSC1=N/C(=C/c2ccco2)C(=O)N1c1ccc(OC)c(Cl)c1	?	?	15%	-17%	5µM*	?
Cc1cc(NC(=O)C(C)SCC(=O)N(C)CC(=O)Nc2ccccc2Br)no1 (stereo unspecified)	-5%	0%	3%	-1%	i	-2%
CC(NC(=O)Nc1ccc(Cl)cc1)c1ccccc1 (stereo unspecified)	nt	-7%	-22%	-33%	i	?
COc1ccc(Cn2nc(-c3ccccc3)c(N3CCCCC3)cc2=O)cc1	-21%	6%	-2%	22µM*	i	?
